From PubChem BioAssay
Rows were chosen to be rich in hits. Some 3.6% of all compounds tested hit in one or more screens of this group.
LGR2 antag: Drosophila LGR2 receptor signaling inhibition; HEK293 LGR2, CRE-luciferase, bursicon-stimulated, 4 h; inhibition, % at 9.99 µM; 380,000 compounds, 0.35% hits; AID 720647;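 active means drop in luminescence signal, shown as inhibition above about 50% in the replicate tests, limit read from the data, passing the limit was not always enough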;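 further: agonist challenge used bursicon conditioned medium at about half maximal strength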
EBV LMP1 NFkB: Epstein-Barr LMP1 NF-kappaB reporter inhibition. inhibition, % at 12.5 µM. AID 504558. 350,000 compounds, 0.69% hits. LMP1-induced NF-kappaB luciferase reporter cells, luminescence; in the data active means inhibition above about 41%
TWEAK Fn14 block: inhibitors of TWEAK-Fn14 interaction signaling; AID 1159606; inhibition, % at 10 µM; TWEAK-stimulated Fn14 reporter cells, luciferase luminescence, 8 h; 360,000 compounds, 2% hits; in the data active means inhibition above about 50%
HSF1 inh: HSF1 inhibition; NIH3T3-HGL HSE-luciferase, MG132-induced, luminescence 8 h; active compounds read low; activity change, negative = inhibition, % at 7.5 µM (by protocol); 300,000 compounds, 0.77% hits;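 active means more than half of replicate wells show activity change below -50%, luminescence cut by over half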;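 further: luciferase reports HSF-1 transcriptional activity via heat shock element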
HSF1 activator: increases HSF-1 driven luciferase reporter signal; NIH3T3-HGL HSF-1 luciferase reporter, MG132, 8 h; 100% = twice DMSO control signal; activation, % at 9 µM; 300,000 compounds, 1.7% hits; AID 504408;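 active means mean replicate activation of at least 50% with a set share of replicates each reaching 50%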
TROY NFkB inh: blocks TROY-dependent signaling in reporter cells; inhibition, % at 10 µM; 360,000 compounds, 0.98% hits; Q293 LMP1-TROYcd NF-kB luciferase reporter, 4 h;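 active means compounds whose plate-normalised and pattern-corrected inhibition of the luciferase reporter signal at the single screening dose is 50% or more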
Hits are given with their value; i = inactive; ? = inconclusive; nt = no result shown.

SMILES	LGR2 antag	EBV LMP1 NFkB	TWEAK Fn14 block	HSF1 inh	HSF1 activator	TROY NFkB inh
O=C(c1ccc2c(=O)n(Cc3ccc(Cl)cc3)c(=S)[nH]c2c1)N1CCOCC1	i	i	75	i	i	i
COc1ccc(C2(C#N)CCC(=O)N2c2ccccc2)cc1 (stereo unspecified)	nt	i	i	i	i	52
S=C(Nc1ccccc1)Nc1ccc(OCc2ccc(Cl)cc2Cl)cc1	nt	77	i	i	i	81
CCn1c(NC(=O)Nc2ccccc2OC)nc2ccccc21	nt	i	62	i	i	nt
N#CC(C#N)=C(Nc1ccc(F)cc1)SCc1cccc(Br)c1	i	?	i	i	i	i
COc1ccc2c3c([nH]c2c1)[C@H](CO)N(C(=O)Nc1ccc(F)cc1)CC31CN(C(=O)Nc2ccccc2)C1	i	nt	nt	nt	nt	nt
COc1ccc(CN2CCN(S(=O)(=O)c3ccc(F)cc3)CC2)cc1OC	nt	i	i	i	i	i
COc1ccccc1-c1csc(NC(=O)c2ccc(N3C(=O)CCC3=O)cc2)n1	i	i	51	i	i	i
Cc1ccc(C)c(NC(=O)CSc2nnc(CSc3nc(C)cc(C)n3)n2Cc2ccco2)c1	nt	i	i	i	66.1	i
COc1ccc(NC(=O)/C=C/c2cc(Br)ccc2OC)cc1	nt	i	i	i	i	i
CO[C@H]1CN(C)C(=O)c2ccc(NC(C)=O)cc2OC[C@@H](C)N(CCC(F)(F)F)C[C@@H]1C	i	nt	nt	nt	nt	nt
O=C(c1ccc(S(=O)(=O)Cc2ccccc2Cl)c([N+](=O)[O-])c1)N1CCN(c2ccccn2)CC1	i	i	68.8	i	i	i
CCNC(=O)Nc1ccc2c(c1)C(=O)N(C)[C@H]1CC[C@H](CC(=O)NCC3CC3)O[C@H]1CO2	i	nt	nt	nt	nt	nt
Fc1ccc(C2c3[nH]c4ccccc4c3CCN2Cc2ccoc2)cc1 (stereo unspecified)	i	i	i	i	i	i
O=C(NCCc1ccc(Cl)cc1)c1ccc(Br)s1	i	i	i	i	67	i
CC(=O)Oc1ccc2occ(C(=O)c3ccccc3)c2c1	i	nt	i	i	63	i
Cc1cc(O)cc(O)c1-c1onc(C(F)(F)F)c1-c1cscn1	nt	i	52	i	i	nt
COc1cccc(/C=N/NC(=O)c2cnccn2)c1	i	i	i	-75.7	i	i
CCCCC(CCC(=O)O)(C(=O)OCC)c1csc(Nc2ccccc2)n1 (stereo unspecified)	nt	i	i	i	i	i
CO[C@@H]1CN(C)C(=O)c2cc(NC(=O)Nc3cccc(F)c3)ccc2OC[C@@H](C)N(C(=O)Nc2cccc(F)c2)C[C@H]1C	i	nt	nt	nt	nt	nt
CCC(=O)N(C)C[C@@H]1Oc2ncc(-c3ccccc3OC)cc2C(=O)N([C@@H](C)CO)C[C@H]1C	i	nt	nt	nt	nt	nt
CS(=O)(=O)n1nc(OC(=O)c2cc(Br)ccc2Cl)cc1N	i	i	i	i	i	i
O=C(N/N=C/c1ccco1)c1cc(-c2cccc(Br)c2)nc2ccccc12	i	i	77	i	i	i
O=C(NCC1CC1)[C@@H]1[C@@H](CO)[C@@H]2Cn3c(ccc(-c4cccc(F)c4)c3=O)[C@@H]2N1CC1CCOCC1	i	nt	nt	nt	nt	nt
O=C(Nc1cnn(C23CC4CC(CC(C4)C2)C3)c1)c1cnn2c(C(F)(F)F)cc(-c3ccco3)nc12	79.0	i	95.7	i	i	81.4
SMILES	LGR2 antag	EBV LMP1 NFkB	TWEAK Fn14 block	HSF1 inh	HSF1 activator	TROY NFkB inh
FC(F)(F)c1cnc(-c2cnc3c(-c4ccc(Cl)cc4)cnn3c2)c(Cl)c1	i	i	i	i	i	i
Cc1ccc(O)c(C(=O)/C=C/c2ccc3c(c2)OCCCO3)c1	i	i	56.0	i	447.6	i
O=C(C1CCOCC1)N1CC[C@@H]2[C@H]1c1cc(Br)ccc1N[C@@H]2CO	i	nt	nt	nt	nt	nt
CC(NC(=O)c1ccccc1Br)c1ccc2c(c1)CCCC2 (stereo unspecified)	nt	i	i	i	59.4	i
O[C@H]1CN(CC2CCCCC2)[C@@H](c2ccc(Cl)cc2)C[C@@H]1n1cc(-c2ccc(F)cc2)nn1	i	i	50.2	nt	nt	i
Brc1ccc(-c2nc(-c3ccccn3)no2)o1	75.2	?	91.3	i	i	55.8
COc1ccc(S(=O)(=O)N(C)C[C@H]2Oc3ccc(NC(=O)CCCCCC(=O)Nc4ccccc4N)cc3CC(=O)N([C@@H](C)CO)C[C@H]2C)cc1	i	nt	nt	nt	nt	nt
Cc1ccc(C2=Nc3ccccc3N=C(c3ccco3)C2)c(O)c1	i	i	i	i	i	50
CCC(=O)Nc1ccc2c(c1)OC[C@@H](C)N(Cc1cccc(F)c1)C[C@H](C)[C@H](OC)CN(C)C2=O	i	nt	nt	nt	nt	nt
COc1cccc(-c2ccc([C@@H]3[C@H]4CN(Cc5cncnc5)CCCCN4[C@H]3CO)cc2)c1	i	nt	nt	nt	nt	nt
CC(=O)Nc1ccc(CCc2nc3ccccc3[nH]2)cc1	i	i	i	i	i	i
COc1ccccc1NC(=O)Nc1ccccc1N1CCOCC1	i	i	61	i	i	i
CC(C)C[C@@H](CC#N)N1CCN(CCc2ccccc2)CCC1=O	i	i	i	i	i	i
FC(F)(F)c1nc2ccccc2n2c(-c3ccc(Cl)cc3)nnc12	nt	53	i	i	i	i
Cc1ccccc1-c1nc(-c2ccccn2)no1	95.5	61.2	96.8	?	i	81.2
CC(C)NC(=O)Nc1ccc2c(c1)C(=O)N([C@H](C)CO)C[C@@H](C)[C@H](CN(C)C(=O)NC1CCCCC1)OCCCC[C@@H](C)O2	i	nt	nt	nt	nt	nt
COc1ccc(-c2cn(CC[C@@H]3CC[C@@H](NC(=O)NC(C)C)[C@@H](CO)O3)nn2)cc1	i	nt	nt	nt	nt	nt
C/C=C/c1ccc2c(c1)O[C@H](CN(C)C(=O)NC(C)C)[C@@H](C)CN([C@H](C)CO)S2(=O)=O	i	nt	nt	nt	nt	nt
CCCC(=O)Nc1ccc2c(c1)C(=O)N(C)C[C@H](OC)[C@H](C)CN(Cc1ccc(-c3ccccn3)cc1)[C@@H](C)CO2	i	nt	nt	nt	nt	nt
Cc1ccc(CCNC(=O)c2cccc(N3CCCC3=O)c2)cc1	nt	i	i	i	i	i
COc1ccccc1-c1nnc(-c2ccc(C)cc2)o1	i	i	i	i	?	i
Cc1cc(C(C)(C)C)oc1C(=O)NCCCNC(=O)c1oc(C(C)(C)C)cc1C	nt	i	74	i	i	nt
O=C(c1ccc(S(=O)(=O)Cc2cc(F)ccc2F)c([N+](=O)[O-])c1)N1CCCCC1	i	i	62.0	i	i	i
CCC(=O)Nc1cccc2cccnc12	i	i	i	i	i	i
O=C(C[C@H]1C=C[C@@H](NC(=O)c2ccccc2)[C@H](CO)O1)NCc1ccncn1	i	nt	nt	nt	nt	nt
S=C1Cc2ccccc2N1	i	i	72	-77	i	i
CC(NC(=O)c1cc(-c2ccccc2)nc2ccccc12)C1CCCO1 (stereo unspecified)	nt	nt	nt	i	52	nt
CC(C)NC(=O)N1[C@H](C(=O)N2CCOCC2)[C@@H](CO)[C@@H]2Cn3c(ccc(-c4ccc(F)cc4)c3=O)[C@@H]21	i	nt	nt	nt	nt	nt
C[C@@H]1CCCCO[C@H](CN(C)S(=O)(=O)c2ccc(Cl)cc2)[C@@H](C)CN([C@@H](C)CO)C(=O)c2cc(N(C)C)ccc2O1	i	nt	nt	nt	nt	nt
